According to PubChem BioAssay (Tox21):
“And” between values parts separate entries of the source, which are not always exact repeats. Equal values may be shown once. Results filed as inconclusive are left out. Values without a mark were called inactive. The source made the active and inactive calls. Calls follow the shape of the dose curve; as a rule, active = well fitted cell-killing curve with a large enough effect in the repeat runs; inconclusive = weak or mixed curves, or effect the other way; inactive = flat fitted curve, though single readings scatter.

test: qHTS RealTime-Glo MT Cell Viability Assay in HEK293 cells - 24 hour (AID 1224886); details: RealTime-Glo luminescence; series mostly up to 76.8 µM; activity change, negative = cytotoxicity: at the top concentration; also: nearly all actives have a fitted effect of over 50% in size; as to activity change, negative = cytotoxicity: top concentration of the series differs between compounds
From the text: National Center for Advancing Translational Sciences [NCATS]
NIH Chemical Genomics Center [NCGC]
U.S. Environmental Protection Agency [EPA]
National Institutes of Environmental Health Sciences [NIEHS]
National Toxicology Program [NTP]
U.S. Food and Drug Administration [FDA]
Measure of cell viability is critical in the cell-base assay. Analysis of cell viability is necessary for the characterization of cell responses to cytotoxic drugs and environmental stress. A RealTime-Glo MT Cell Viability Assay to monitor cell viability in real time of continues cell culture during 40 hours of compound treatment was used to screen Tox21 10K library compounds in Hek293 cells. The RealTime-Glo MT Cell Viability Assay is a nonlytic, homogeneous, bioluminescent method to measure cell viability in real time using a simple, plate-based method. The assay involves adding NanoLuc luciferase and a cell-permeant prosubstrate to cells in culture. Viable cells reduce the proprietary prosubstrate to generate a substrate for NanoLuc luciferase. This substrate diffuses from cells into the surrounding culture medium, where it is rapidly used by the NanoLuc Enzyme to produce a luminescent signal. The signal correlates with the number of viable cells, making the assay well suited for cytotoxicity studies.
Tox21 Assay Protocol Summary:
The mixture of Hek293 cell suspension and reagents were dispensed at 600cells/6 ul/well in 1536-well tissue culture treated black solid bottom plates using a Multidrop dispenser. After the assay plates were incubated at a 37 C/5% CO2 incubator for 5 hours, 23 nL of compounds dissolved in DMSO, positive and negative controls was transferred to the assay plate by a pintool work station. The plates were incubated at 37 C for 40 hours. The luminescence intensity were measured at 0h, 8h, 16h, 24h, 32h and 40h time points using ViewLux plate reader during compound treatment.
% is scaled to controls: 0 for no effect and ±100 for the full control effect; potency is read from the fitted curve at half-maximal effect.

SMILES | activity change, negative = cytotoxicity | Potency
CCN(CC)C(=O)Cl | 11.5% | –
Cc1ccc2nc3sc(=O)sc3nc2c1 | 3.52% [at 15.8 µM] | –
Cc1cc(C)c(C(=O)P(=O)(c2ccccc2)c2ccccc2)c(C)c1 | – | 38.9 µM (active)
CCOC(=O)C(O)(c1ccc(Cl)cc1)c1ccc(Cl)cc1 | – | 22.1 µM (active) and 34.7 µM (active)
C[C@]12CC[C@@H](O)C[C@@H]1CC[C@@H]1[C@@H]2CC[C@]2(C)C(=O)CC[C@@H]12 | – | 38.9 µM (active)
Cc1cc(C(C)(C)c2ccc(O)c(C)c2)ccc1O | – | 20.8 µM (active)
O=[N+]([O-])c1c(Cl)c(Cl)cc(Cl)c1Cl | -4.17% | –
Cc1ccc(N(SC(F)(Cl)Cl)S(=O)(=O)N(C)C)cc1 | – | 5.49 µM (active)
Nc1ccc([N+](=O)[O-])cc1 | – | 24.5 µM (active)
O=C1C(I)=CC(=C(c2cc(I)c(O)c(I)c2)c2ccccc2C(=O)O)C=C1I | 0.695% [at 35.3 µM] | –
COc1ccc(C(c2ccc(OC)cc2)C(Cl)(Cl)Cl)cc1 | – | 48.7 µM (active)
OCC(c1ccc(Cl)cc1)c1ccc(Cl)cc1 | – | 30.9 µM (active)
COc1cc(OC)c(OC)cc1C=O | 3.15% | –
Cc1nnc2n1-c1sc(CCc3ccc(CC(C)C)cc3)cc1C(c1ccccc1Cl)=NC2C (stereo not given) | – | 10.7 µM (active)
O=C(c1ccccc1)C(Cl)Cl | – | 34.7 µM (active)
Oc1c(I)cc(I)cc1I | -22.9% | –
N#Cc1cc([N+](=O)[O-])ccc1N | -10.5% | –
CC1COC(Cn2cncn2)(c2ccc(Oc3ccc(Cl)cc3)cc2Cl)O1 (stereo not given) | – | 19.5 µM (active)
CN1CSC(=S)N(C)C1 | – | 17.3 µM (active) and 24.5 µM (active)
O=S(=O)(C(Cl)(Cl)Cl)C(Cl)(Cl)Cl | – | 11 µM (active)
